GDH-TPI counter-1 – GDH-TPI coupling enzyme inhibitors, primary screen, artefact control for M. tuberculosis FBA inhibitor project, biochemical, absorbance, full deck. inhibition, % at 4.8 µM. GDH-TPI coupled enzyme counterscreen, NADH absorbance. hit rate 1.2% among 360,000; in the data active = inhibition above about 30%;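 note: 0% = DMSO wells and 100% = wells lacking the enzyme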
Bead autofluor – counter-screen for toxin protease inhibitors: compound fluorescence; hit rate 3.1% among 360,000; fluorescence intensity (test concentration not listed); compound autofluorescence counterscreen, microsphere flow cytometry; hits give high values; in the data active = fluorescence intensity above about 16000; inconclusive = no clear call, values can overlap the other calls
Mtb FBA inh – Mtb FBA enzyme inhibitors, primary screen, biochemical, fluorescence, strain H37Rv; Fructose-bisphosphate aldolase (Mycobacterium tuberculosis (strain ATCC 25618 / H37Rv)), …; purified M. tuberculosis FBA, fluorescence read-out; inhibition, % at 1 µM; hit rate 2.3% among 360,000; AID 588726, 2011;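 note: 0% = vehicle and 100% = reference inhibitor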
Anthrax LF inh2 – Bacillus anthracis LF protease inhibitors, primary screen, biochemical, multiplex microsphere, MLPCN library | multiplex microsphere protease cleavage assay | Lethal factor (Bacillus anthracis), P15917 | hit rate 0.12% among 360,000 | AID 588501, 2011 | inhibition, % at 10 µM; in the data active = inhibition above about 30%; inconclusive = no clear call, values can overlap the other calls; note: plate controls were buffer without enzyme for full effect and enzyme alone for no effect
Target sequence (P15917 whole entry, looked up): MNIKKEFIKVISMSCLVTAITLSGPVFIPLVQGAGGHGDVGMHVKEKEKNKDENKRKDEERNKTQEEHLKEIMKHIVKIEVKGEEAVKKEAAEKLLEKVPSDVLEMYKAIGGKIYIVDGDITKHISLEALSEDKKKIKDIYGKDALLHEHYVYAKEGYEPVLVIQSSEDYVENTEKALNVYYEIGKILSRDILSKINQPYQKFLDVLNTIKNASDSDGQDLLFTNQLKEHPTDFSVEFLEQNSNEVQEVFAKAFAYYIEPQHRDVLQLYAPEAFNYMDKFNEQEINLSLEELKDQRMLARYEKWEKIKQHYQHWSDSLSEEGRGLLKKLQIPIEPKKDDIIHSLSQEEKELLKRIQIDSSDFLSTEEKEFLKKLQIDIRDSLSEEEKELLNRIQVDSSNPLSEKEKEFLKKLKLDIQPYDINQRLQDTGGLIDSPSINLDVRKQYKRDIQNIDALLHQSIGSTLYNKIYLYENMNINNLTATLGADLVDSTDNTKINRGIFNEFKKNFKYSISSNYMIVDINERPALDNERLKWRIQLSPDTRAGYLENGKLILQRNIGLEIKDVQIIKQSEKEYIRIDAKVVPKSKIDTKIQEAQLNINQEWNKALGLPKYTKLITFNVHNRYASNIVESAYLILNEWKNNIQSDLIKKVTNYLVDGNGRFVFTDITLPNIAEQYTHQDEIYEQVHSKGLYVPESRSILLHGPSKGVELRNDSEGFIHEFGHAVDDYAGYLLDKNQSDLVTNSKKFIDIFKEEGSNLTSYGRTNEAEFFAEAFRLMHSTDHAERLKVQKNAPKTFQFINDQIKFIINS
BoNT-A LC inh2 – BoNT/A light chain protease inhibitors, primary screen, biochemical, flow cytometry, MLPCN library; multiplex microsphere protease substrate cleavage; Botulinum neurotoxin type A light chain protease (Clostridium botulinum A str. ATCC 3502); hit rate 0.17% among 360,000; AID 588499, 2011; inhibition, % at 10 µM; in the data active = inhibition above about 30%; inconclusive = no clear call, values can overlap the other calls; note: plate controls were buffer without enzyme for full effect and enzyme alone for no effect
BoNT F protease – BoNT/F light chain protease inhibitors, primary screen, biochemical, flow cytometry, MLPCN library | Botulinum neurotoxin type F light chain protease (Clostridium botulinum) | Multiplex microsphere protease cleavage assay | inhibition, % at 10 µM | hit rate 0.22% among 360,000 | AID 588497, 2011; in the data active = inhibition above about 35%, passing the limit was not always enough; inconclusive = no clear call, values can overlap the other calls; note: plate controls were buffer without enzyme for full effect and enzyme alone for no effect
Mtb FBA confirm – M. tuberculosis aldolase blockers, biochemical, fluorescence, strain H37Rv, confirmation. AID 651616, 2012. inhibition, % at 1 µM. purified M. tuberculosis FBA, fluorescence read-out. shares compounds with Mtb FBA inh. hit rate 78% among 5,600;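 note: 0% = vehicle wells and 100% = reference inhibitor wells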
GDH-TPI counter-2 – GDH-TPI coupling enzyme inhibitors, artefact control for M. tuberculosis FBA inhibitor project, biochemical, fluorescence, high throughput; shares compounds with Mtb FBA inh; inhibition, % at 1 µM; AID 652141, 2013; hit rate 81% among 5,600; GDH-TPI coupled enzyme counterscreen; in the data active = inhibition above about 10%
An asterisk follows results filed as active; ? = inconclusive; . = no result shown; + = active, no number. Hits are enriched below; roughly 6.7% of the tested compounds scored in any of these assays. Cut-off read from the data, not from the text of the source, unless noted: active = inhibition above about 27%; inactive = the rest.

SMILES	GDH-TPI counter-1	Bead autofluor	Mtb FBA inh	Anthrax LF inh2	BoNT-A LC inh2	BoNT F protease	Mtb FBA confirm	GDH-TPI counter-2
CC1(C)CC(NC(=O)COc2ccc3c4c(c(=O)oc3c2)CCCC4)CC(C)(C)N1	16.7	5362	52.3*	-1.6	-0.7	-2.4	+	+
Fc1cccc2sc(Nc3nc4c(F)cccc4s3)nc12	16.6	2462	16.1	-0.3	0.3	5.6	.	.
O=[N+]([O-])c1cccc(CN2CCN(Cc3ccco3)CC2)c1	2.1	3356	4.8	-11.9	-5.0	-23.1	.	.
Cc1cc(=O)oc2cc(OC(C)C)ccc12	10.3	5750	73.1*	3.1	-0.4	0.4	+	178.1*
CCOC(=O)c1c(N)sc2c(NC(C)=O)cccc12	7.4	.	9.9	.	.	.	.	.
CCCCS(=O)(=O)N1CN(S(=O)(=O)CCCC)C2NC(=O)NC21 (stereo unspecified)	-6.4	9162	-0.2	6.0	-0.4	-8.0	.	.
CCOc1ccc(OCC)c(NC(=O)CC2Oc3ccc(C)cc3NC2=O)c1 (stereo unspecified)	-3.0	5412	-1.8	-6.0	-0.4	-2.6	.	.
Cc1cc(OCC(=O)NCC(O)c2ccccc2)c2c3c(c(=O)oc2c1)CCCC3 (stereo unspecified)	6.8	5214	12.3	-2.7	1.7	1.6	.	.
Cc1coc2c1c(C)cc1oc(=O)c(CC(=O)N[C@@H](C)C(=O)O)c(C)c12	-5.7	3534	37.6*	-12.2	1.2	10.1	+	+
COc1ccc2cc(C(=O)C3CCCN(C(=O)/C=C/c4ccccn4)C3)ccc2c1 (stereo unspecified)	11.2	4513	56.6*	-0.9	0.5	-2.6	54.7*	48.1*
Cc1ccc(S(=O)(=O)Nc2nc3c(s2)C(=O)CC(C)(C)C3)cc1	26.4	2060	1.5	0.0	0.0	-2.4	.	.
Cc1cc(=O)n2c(nc3ccccc32)[nH]1	-3.0	24029*	37.3*	-1.1	-1.5	-1.5	64.2*	41.9*
c1ccc2c(c1)ccc1[nH]c3c(c12)CCCC3	10.6	3481	42.8*	-10.5	-0.7	-7.3	75.2*	68.5*
Cc1ccc(-n2c(SCC(=O)NCc3ccco3)nc3sc(C)c(C)c3c2=O)cc1	20.1	3339	-0.8	0.8	2.0	14.3	.	.
CCCCNC(=O)c1ccc2c(OCC)n(CCCC)nc2c1	-2.6	3982	65.0*	3.8	0.6	5.3	93.1*	60.9*
COc1cccc(COc2ccc3c(C)c(Cc4ccccc4)c(=O)oc3c2)c1	24.3	4149	2.7	-4.1	-4.9	-83.4	.	.
COc1ccccc1-c1cc(-c2ccc(O)cc2)nc(N)c1C#N	22.8	3633	66.4*	-9.2	2.9	18.9	139.9*	109.2*
COc1cc(CN2CCN(CCOCCO)CC2)cc(OC)c1OC	-2.9	10997	3.0	-7.2	-0.6	-10.7	.	.
CSc1ccc(/C=N/n2c(C)nnc2C)cc1	15.7	2027	0.8	-2.1	-0.1	0.8	.	.
Cc1ccc(S(=O)(=O)N2CCC(=O)N(C(COCc3cccc(C)c3)Cc3ccccc3)CC2)cc1 (stereo unspecified)	10.8	3800	2.1	3.6	-0.1	0.9	.	.
Cc1coc2c1c(C)cc1oc(=O)c(CC(=O)N[C@H](C(=O)O)C(C)C)c(C)c12	10.7	3530	76.5*	0.8	-1.8	-13.8	51.5*	48.6*
CCOc1ccc(-n2nc(C(=O)NCCOC)c3ccccc3c2=O)cc1	5.8	2714	67.5*	-3.6	-0.1	-9.3	+	191.1*
CC(=O)c1ccc(Nc2cc(C)nc3c(C)cccc23)cc1	19.4	2332	-2.6	-2.1	-0.1	-4.3	.	.

Screening results (PubChem BioAssay)
